Experimental data taken from PubChem BioAssay (Tox21).
Inconclusive results are not listed. A call without a number means that no potency is given here. Values without a mark were called inactive. Activity calls are given as the source filed them. Calls follow the shape of the dose curve; as a rule, active = well fitted cell-killing curve with a large enough effect in the repeat runs; inconclusive = weak or mixed curves, or effect the other way; inactive = no such curve, though single readings can be large or run the other way.

Test: qHTS assay to identify small molecule agonists of the RXR signaling pathway - cell viability counter screen (AID 1159529); also: nearly all actives have a fitted effect of over 50% in size
Settings: RXR-alpha-bla HEK293T viability, CellTiter-Glo, 16 h; series mostly up to 76.8 µM
Excerpt: National Center for Advancing Translational Sciences [NCATS]
NIH Chemical Genomics Center [NCGC]
U.S. Environmental Protection Agency [EPA]
National Institutes of Environmental Health Sciences [NIEHS]
National Toxicology Program [NTP]
U.S. Food and Drug Administration [FDA]
The Retinoid X receptor (RXR), a nuclear hormone receptor expressed in liver, spleen, placenta, epidermis, central nervous system. These receptors are able to form homo and heterodimers with other nuclear receptors and due to this heterodimerizing ability, RXR functions as master regulators producing diverse physiological effects. Three subtypes of RXR exist; alpha, beta and gamma. Retinoid X receptor alpha (RXR-alpha) has potential roles in metabolic signaling pathways, skin alopecia, dermal cysts, cardiac development, insulin sensitization etc. Therefore screening environmental chemicals on RXR-alpha signaling can be used for the studies focused on such therapeutic applications. For quantification of RXR-alpha ligands signaling, GeneBLAzer RXR alpha-UAS-bla HEK 293T (Life Technologies, Carlsbad, CA) cells containing a beta-lactamase reporter-gene under control of Retinoid X receptor-alpha response element were used to screen Tox21 10K library. The cytotoxicity of the Tox21 compound library against the RXR-alpha HEK 293T cell line was tested in parallel by measuring cell viability using CellTiter-Glo assay (Promega Corporation, Madison, WI) in the same wells.
Tox21 Assay Protocol Summary:
RXR-alpha HEK 293T cells were dispensed at 2,000 cells/6 uL of assay medium containing 2% charcoal-stripped FBS using a Multidrop Combi (ThermoFisher Scientific, Waltham, MA) dispenser. The assay was performed in black wall/clear-bottom 1536-well plates (Greiner Bio-One North America Inc. Monroe, NC). Tetraoctyl ammonium bromide was used as a positive control in the cytotoxicity screen. After the assay plates were incubated at 37 C and 5% CO2 for 5 hr, 23 nL of compounds dissolved in DMSO, positive control or DMSO only were transferred to the assay plate by a Pintool station (Kalypsys, San Diego, CA). The assay plates were incubated at 37 C and 5% CO2 for 16 hr. One uL of LiveBLAzer B/G FRET substrate (Life Technologies) was added using a Flying Reagent Dispenser (FRD) (Aurora Discovery, San Diego, CA) and the plates were incubated at room temperature for 2 hr. Fluorescence intensity (405 nm excitation, 460/530 nm emission) was measured using an Envision plate reader (PerkinElmer, Shelton, CT). For cytotoxicity, 4 uL/well of CellTiter-Glo reagent was added into the assay plates using an FRD. After 30 min incubation at room temperature, the luminescence intensity was measured using a ViewLux plate reader (PerkinElmer).
For COc1ccccc1OCC1CNC(=O)O1 (stereo not given), the Potency was “inactive”. With O=C(O)CNC(=O)c1ccc(CO)o1 the Potency was “inactive”. With CC(C(=O)O)c1cccc(Oc2ccccc2)c1 (stereo not given) the Potency was “inactive”. With CCCCN(CCC(=O)OCC)C(C)=O the Potency was “inactive”. For Nc1ccn([C@@H]2O[C@H](CO)[C@@H](O)[C@@H]2O)c(=O)n1, the Potency was “inactive”. With C=COC(=O)C(C)(CC)CCC(C)C (stereo not given) the Potency was “inactive”. In the case of Cc1ccccc1N=C(N)N=C(N)N, the Potency is reported as “inactive”. In the case of O=S(=O)(O)c1cc(O)c(O)c(S(=O)(=O)O)c1, the Potency is reported as “inactive”. Compound NC(N)=NCCN1CCCCCCC1 has an activity change, negative = cytotoxicity of -2.51% [at 0.29 µM]. In the case of CCCCCCC1CCC(=O)O1 (stereo not given), the Potency is reported as “inactive”. For CC(C)(C)c1ccc(-c2ccc(C(C)(C)C)cc2)cc1, the Potency was “inactive”. With C=CCOCC(O)CO (stereo not given) the Potency was “inactive”. With Clc1cc(Cl)c(Cl)nc1Cl the Potency was “inactive”. Compound CCCCCCCCCCOc1cc2c(=O)c(C(=O)OCC)c[nH]c2cc1OCC has an activity change, negative = cytotoxicity of -0.18% [at 6.97 µM]. With CC1=C(C/C=C(\C)CCC[C@H](C)CCC[C@H](C)CCCC(C)C)C(=O)c2ccccc2C1=O the Potency was “inactive”. With CC1=CCC(O)(C(C)C)CC1 (stereo not given) the Potency was “inactive”. For CC[C@H]1OC(=O)[C@H](C)[C@@H](O[C@H]2C[C@@](C)(OC)[C@@H](O)[C@H](C)O2)[C@H](C)[C@@H](O[C@@H]2O[C@H](C)C[C@H](N(C)C)[C@H]2O)[C@](C)(OC)C[C@@H](C)C(=O)[C@H](C)[C@@H](O)[C@]1(C)O, the Potency was “inactive”. With CC(C)c1ccc2ncccc2c1 the Potency was “inactive”. With O=C(O)c1cn(C2CC2)c2cc(N3CCNCC3)c(F)cc2c1=O the Potency was “inactive”. In the case of Nc1ccn([C@@H]2O[C@H](CO)[C@@H](O)C2(F)F)c(=O)n1, the Potency is reported as “inactive”. In the case of C=C[Si](OC(C)=O)(OC(C)=O)OC(C)=O, the Potency is reported as “inactive”. With O=C(CO)[C@@H](O)[C@H](O)[C@@H](O)CO the Potency was “inactive”. In the case of CC(=O)N1C[C@H](O)C[C@H]1C(=O)O, the Potency is reported as “inactive”. With O=S(=O)(O)c1cccc2ccccc12 the Potency was “inactive”. With C[N+](C)(CCOc1ccccc1)Cc1cccs1 the Potency was “inactive”. For [K+], the Potency was “inactive”. With CC1(C)[C@@H]2CC[C@@]1(C)[C@H](O)C2 the Potency was “inactive”. In the case of CC(=O)OCC(=O)[C@@]1(O)[C@H](C)C[C@H]2[C@@H]3CCC4=CC(=O)C=C[C@]4(C)[C@@]3(F)[C@@H](O)C[C@@]21C, the Potency is reported as “inactive”. For CCCCc1nc(Cl)c(CO)n1Cc1ccc(-c2ccccc2-c2nn[nH]n2)cc1, the Potency was “inactive”. For O=C(O)CCSCCC(=O)O, the Potency was “inactive”. In the case of CCN(Cc1ccccc1)c1ccccc1, the Potency is reported as “inactive”. In the case of O=C(O)CNC(=O)c1ccccc1, the Potency is reported as “inactive”. In the case of CO[Si](C)(OC)c1ccccc1, the Potency is reported as “inactive”. In the case of CCCCCCCCN1CCCC1=O, the Potency is reported as “inactive”. In the case of CCCCCC(C)N (stereo not given), the Potency is reported as “inactive”. With CCCC(=O)O[C@]1(C(=O)CC)CC[C@H]2[C@@H]3CCC4=CC(=O)CC[C@]4(C)[C@H]3[C@@H](O)C[C@@]21C the Potency was “inactive”. In the case of CC(C#N)(CCC(=O)O)N=NC(C)(C#N)CCC(=O)O (stereo not given), the Potency is reported as “inactive”. With COc1cc(C)nc(-n2nc(C)cc2OC)n1 the Potency was “inactive”. For CC/C=C\CCOC(C)OCC (stereo not given), the Potency was “inactive”. For CNCC(O)c1ccc(O)c(O)c1 (stereo not given), the Potency was “inactive”.
